In PubChem BioAssay (NCATS) one finds activity change, negative = inhibition and Potency data, which are given here for 33 compounds.

Values joined by “and” are separate entries in the source; they are usually repeats but may differ in a detail not shown here. Equal values may be shown once. Results filed as inconclusive are left out. The source holds several records for some structures; these can differ, active in one and inactive in another. Active and inactive are the calls of the source. Unless noted, calls follow the shape of the dose curve; as a rule, active = well fitted curve in either direction with a large enough effect (not every such curve was filed as active); inconclusive = small, poorly fitted or top-dose-only effect, or another doubt; inactive = flat fitted curve, though single readings scatter. Residues, ends and D or L forms follow the SMILES beside them. *: point of attachment. Cbz = O=C(OCc1ccccc1)*

Test [1] is described as follows: AP1 Signaling Pathway (AID 357).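 Also: ME-180 reporter cells stimulated with EGF at its EC50 level; % is scaled to controls: 0 for no effect and ±100 for the full control effect.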 To be noted: ME-180 (cervical carcinoma) AP-1-bla reporter, EGF-induced, beta-lactamase ratio, 5 h. The procedure, abridged: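 Beta-lactamase reporter under AP-1 response element, ME-180 background. Stimulus: EC50 EGF. Compound exposure 5 h, 37 °C. Detection: CCF4, 2.5 h RT, 460/530 nm. Values: AC50 from titration.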
A short description of test [2]: NFAT Signaling Pathway (AID 444).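 Also: carbachol stimulus at about its EC50 of 1 µM final; % is scaled to controls: 0 for no effect and ±100 for the full control effect.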 To be noted: Jurkat NFAT-bla M1, carbachol, beta-lactamase ratio, 5 h. The procedure, abridged: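 Read-out: CCF4 FRET ratio (460 nm/530 nm) after 1 h RT dye loading, used for %activity and AC50 from titration series. Cells: Jurkat NFAT-β-lactamase/M1 line, treated with compound plus 1 uM carbachol for 5 h, 37 °C.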
Test [3] concerns the target Cytochrome P450 1A2 (Homo sapiens) (UniProt P05177). Put plainly: p450-cyp1a2 (AID 410; calls by dose curve; also: potency is read from the fitted curve at half-maximal effect;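 as to activity change, negative = inhibition: -100% = full effect of reference inhibitor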). The following applies: recombinant CYP1A2, luciferin-ME demethylation, luminescence; series mostly up to 57 µM. The gist of the method:
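Read-out is luminescence from luciferin produced by CYP1A2 demethylation of Luciferin-ME (100uM, at Km). Detection reagent stopped the 60 min NADPH-dependent reaction; signals were normalized to 57 uM furafylline.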

The target of test [4] is Lysosomal acid glucosylceramidase (Homo sapiens) (UniProt P04062). Nature of the test: Glucocerebrosidase-p2 (AID 348; in the data active = potency below about 10 µM; also: potency is read from the fitted curve at half-maximal effect). The following applies: purified GBA, blue fluorogenic substrate, 40 min. The gist of the method: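 Normal human glucocerebrosidase (0.2 nM) with blue fluorogenic substrate (80 uM final) in citrate/phosphate pH 5.9 with 10mM sodium taurocholate, 0.01% tween-20; 40 min RT, NaOH/glycine stop; fluorescence Ex 365/Em 440; AC50 from a titration from 0.6 nM upwards.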
Sequence of Lysosomal acid glucosylceramidase (Homo sapiens) (P04062 whole entry, looked up): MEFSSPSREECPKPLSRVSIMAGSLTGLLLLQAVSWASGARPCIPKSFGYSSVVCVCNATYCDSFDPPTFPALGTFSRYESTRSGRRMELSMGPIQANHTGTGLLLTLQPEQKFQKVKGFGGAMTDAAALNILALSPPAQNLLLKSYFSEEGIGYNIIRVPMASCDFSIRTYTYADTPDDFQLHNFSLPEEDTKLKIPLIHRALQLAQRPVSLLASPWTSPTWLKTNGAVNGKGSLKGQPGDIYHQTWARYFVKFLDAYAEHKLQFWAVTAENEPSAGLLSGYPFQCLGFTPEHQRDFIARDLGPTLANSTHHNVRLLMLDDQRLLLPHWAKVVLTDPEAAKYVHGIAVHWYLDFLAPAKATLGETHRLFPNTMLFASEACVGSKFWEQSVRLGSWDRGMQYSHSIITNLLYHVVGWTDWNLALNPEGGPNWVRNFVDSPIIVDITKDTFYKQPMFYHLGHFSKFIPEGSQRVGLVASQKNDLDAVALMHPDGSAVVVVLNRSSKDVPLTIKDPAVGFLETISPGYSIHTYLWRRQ

The mark [5] stands for this setting: at 38 µM (top of the series) unless noted.

Sequence of Cytochrome P450 1A2 (Homo sapiens) (P05177 whole entry, looked up): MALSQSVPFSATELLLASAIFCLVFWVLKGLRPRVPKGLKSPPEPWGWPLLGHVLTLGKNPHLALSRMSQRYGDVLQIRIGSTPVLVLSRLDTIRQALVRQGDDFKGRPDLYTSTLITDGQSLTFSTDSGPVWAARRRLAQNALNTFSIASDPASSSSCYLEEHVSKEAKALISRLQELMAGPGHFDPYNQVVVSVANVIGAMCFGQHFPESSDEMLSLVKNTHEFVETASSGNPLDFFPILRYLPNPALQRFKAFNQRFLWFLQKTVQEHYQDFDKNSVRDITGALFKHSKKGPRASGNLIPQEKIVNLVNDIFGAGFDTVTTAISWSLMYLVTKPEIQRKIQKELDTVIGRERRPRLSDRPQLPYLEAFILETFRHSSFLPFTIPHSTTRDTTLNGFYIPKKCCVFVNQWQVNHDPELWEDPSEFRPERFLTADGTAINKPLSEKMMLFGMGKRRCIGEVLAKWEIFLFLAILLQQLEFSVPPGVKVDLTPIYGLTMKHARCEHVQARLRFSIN

With `COc1ccc(C(=O)NCc2cccnc2)cc1C(=O)NCc1cccnc1`, the activity change, negative = inhibition is 9.58% (inactive) in test [1] (at 17.2 µM (top of the series)), 4.86% (inactive) in test [1] (at 38 µM (top of the series)), -4.93% (inactive) in test [2] (at 17.2 µM (top of the series)) and -7.04% (inactive) in test [2] (at 38 µM (top of the series)).

Take `N#Cc1cc2nc(O)c(O)nc2cc1[N+](=O)[O-]`: in test [1] (setting [5]), the activity change, negative = inhibition was -1.83% (inactive). The Potency result in test [3] was “inactive and 39.8 µM (active)”.

Take `Nc1ncnc2c1c(-c1ccc(Oc3ccccc3)cc1)cn2C1CCCC1`: the activity change, negative = inhibition in test [1] (setting [5]) was -103% (active). Further, the Potency in test [3] is 15.8 µM (active).

In the case of `N=C(N)c1ccccc1`, the activity change, negative = inhibition in test [1] (setting [5]) was 10.4% (inactive). In test [3], the Potency result is “inactive”.

Consider `N#CC(C#N)=C(N)/C(C#N)=C/c1ccc(O)cc1`, for which the activity change, negative = inhibition in test [1] (setting [5]) was -3.7% (inactive). Further, in test [3], the Potency is 3.98 µM (active).

`O=[N+]([O-])c1cccc2cn[nH]c12`: the activity change, negative = inhibition was -15.6% (inactive) in test [1] (at 17.2 µM (top of the series)), 0.682% (inactive) in test [1] (at 38 µM (top of the series)), -4.2% (inactive) in test [2] (at 17.2 µM (top of the series)) and -7.34% (inactive) in test [2] (at 38 µM (top of the series)). The Potency in test [3] is 12.6 µM (active) and 2.51 µM (active).

`CCCCCCCCCCC/C=C\C(C)(C)/C=C\CCCC(=O)O`: the activity change, negative = inhibition in test [1] (setting [5]) is -13.8% (inactive). The Potency in test [3] was 39.8 µM (active).

In the case of `COc1ccc(-c2ccc(N)[n+](CCCC(=O)O)n2)cc1`, the activity change, negative = inhibition in test [1] (at 17.2 µM (top of the series)) is -6.26% (inactive); in test [1] (at 38 µM (top of the series)) it was -9.04% (inactive); in test [2] (at 17.2 µM (top of the series)) it was 1.69% (inactive); in test [2] (at 38 µM (top of the series)) it was 4.41% (inactive). Further, in test [3], the Potency result was “inactive”.

Consider `Cc1cc2c(cc1Cl)N(C(=O)Nc1ccnc3ccccc13)CC2`, for which the activity change, negative = inhibition in test [1] (setting [5]) was -29.6% (inactive).

For `CCCn1c(=O)c2[nH]c(C3CCCC3)nc2n(CCC)c1=O`, the activity change, negative = inhibition in test [1] (at 17.2 µM (top of the series)) is -7.55% (inactive); in test [1] (at 38 µM (top of the series)), -12.1% (inactive); in test [2] (at 17.2 µM (top of the series)), 11.5% (inactive); in test [2] (at 38 µM (top of the series)), -0.836% (inactive). For the same compound, in test [3], the Potency is 1.26 µM (active) and 251 nM (active).

Consider `N=C(N)c1ccc(OCCCCCOc2ccc(C(=N)N)cc2)cc1` (tested in a mixture with another compound), for which the activity change, negative = inhibition in test [1] (setting [5]) was 5.08% (inactive).

Consider `COc1ccc2c(c1)c(CC(=O)O)c(C)n2Cc1ccc(Cl)cc1`, for which the activity change, negative = inhibition in test [1] (setting [5]) was -18.2% (inactive). In test [3], the Potency was 31.6 µM (active).

`Cc1nc(N=Nc2ccc(C(=O)O)cc2)c(COP(=O)(O)O)c(C=O)c1O`: the activity change, negative = inhibition in test [1] (setting [5]) is -5.94% (inactive). Moreover, the Potency result in test [3] was “inactive”.

`Cc1ccc2c(c1)C(N1CCN(C)CC1)=Nc1cccnc1N2`: the activity change, negative = inhibition in test [1] (setting [5]) was 22.6% (inactive).

In the case of `Cn1c(=O)[nH]c2ncn(C)c2c1=O`, the activity change, negative = inhibition in test [1] (setting [5]) is 0.808% (inactive). Further, the Potency entry in test [3] was “inactive”.

`CCCCCCCCCCCCCCSCC(=O)O`: in test [1] (setting [5]), the activity change, negative = inhibition was -3.84% (inactive). Moreover, the Potency entry in test [3] is “inactive”.

Consider `C[N+](C)(C)CC=O`, for which the activity change, negative = inhibition in test [1] (setting [5]) is 3.33% (inactive).

`CN[C@H](CC(=O)O)C(=O)O`: the activity change, negative = inhibition in test [1] (setting [5]) is -0.55% (inactive). Moreover, the Potency entry in test [3] was “inactive”.

Take `CC1CNCCN1S(=O)(=O)c1cccc2cnccc12` (centres undefined): in test [1] (setting [5]), the activity change, negative = inhibition is 2.59% [at 17.2 µM] (inactive).

For `COc1ccc(NC(=O)c2ccc(-c3ccc(-c4noc(C)n4)cc3C)cc2)cc1N1CCN(C)CC1`, the activity change, negative = inhibition in test [1] (setting [5]) is -2.61% (inactive). Moreover, the Potency result in test [3] was “inactive”.

In the case of `CC(C)NCC(O)COc1ccc(CC(N)=O)cc1` (centres undefined), in test [1] (setting [5]), the activity change, negative = inhibition was 5.57% [at 17.2 µM] (inactive).

`N#C/C(=C\c1ccc(O)c(O)c1)C(=O)NCCCNC(=O)/C(C#N)=C/c1ccc(O)c(O)c1`: the activity change, negative = inhibition in test [1] (setting [5]) was -12.1% (inactive). The Potency result in test [3] was “inactive”.

Regarding `CC(C)Cn1c(=O)n(C)c(=O)c2[nH]cnc21`, the activity change, negative = inhibition in test [1] (setting [5]) was 0.858% (inactive). In addition, the Potency in test [3] is 20 µM (active).

For the compound `C[C@](Cc1ccc(O)c(O)c1)(NN)C(=O)O`, in test [1] (setting [5]), the activity change, negative = inhibition is -13.3% (inactive). For the same compound, the Potency in test [3] is 31.6 µM (active).

`CC(C)NC[C@H](O)COc1ccc(CC(N)=O)cc1`: the activity change, negative = inhibition in test [1] (at 17.2 µM (top of the series)) is -3.59% (inactive) and 11.3% (inactive); in test [1] (at 38 µM (top of the series)), 0.299% (inactive) and 0.963% (inactive) and -3.89% (inactive).

Turning to `COc1ccccc1N1CCN(CCCCNC(=O)c2ccc3ccccc3c2)CC1`, the activity change, negative = inhibition in test [1] (setting [5]) was 1.71% (inactive). For the same compound, the Potency in test [3] is 20 µM (active) and inactive.

In the case of `O=c1[nH]c(=S)[nH]c(-c2ccccc2)c1Cc1c(O)ccc2ccccc12`, the Potency in test [4] is > 11.4 µM (inactive); in test [3] it was 1 µM (active). Also, the activity change, negative = inhibition in test [1] (setting [5]) was -11.2% [at 7.69 µM] (inactive); in test [2] (setting [5]) it was 15.8% [at 7.69 µM] (inactive).

Consider `CSC(=N)N`, for which the activity change, negative = inhibition in test [1] (setting [5]) is -0.186% (inactive). The Potency result in test [3] was “inactive”.

Take `NC(N)=NC(N)=Nc1ccccc1`: in test [1] (setting [5]), the activity change, negative = inhibition is -6.28% (inactive). Further, in test [3], the Potency result is “inactive and 31.6 µM (active)”.

In the case of `O=c1cc(-c2ccccc2)[nH]c2nc(Cl)ccc12`, in test [1] (setting [5]), the activity change, negative = inhibition is -2.89% (inactive). Besides, the Potency in test [3] is 0.398 µM (active).

For the compound `O=C(O)c1cc2cc(F)ccc2[nH]1`, the activity change, negative = inhibition is 14.4% (inactive) in test [1] (at 17.2 µM (top of the series)) and 0.264% (inactive) in test [1] (at 38 µM (top of the series)). For the same compound, the Potency result in test [3] was “inactive”.

Take `NCCS(=O)O`: the activity change, negative = inhibition in test [1] (setting [5]) is 7.28% (inactive). Moreover, in test [3], the Potency result was “inactive”.

Consider `CC(C)[C@H](NC(=O)OCc1ccccc1)C(=O)N[C@H](C=O)Cc1ccccc1` (Cbz-Val-Phe-aldehyde), for which the activity change, negative = inhibition in test [1] (setting [5]) is -8.71% (inactive). In addition, the Potency result in test [3] was “inactive”.
